Shown is part of a subset that was picked to be rich in hits.
Pf Dd2 growth = Plasmodium falciparum Dd2 growth inhibition; P. falciparum Dd2 growth, SYBR Green, 72 h; Potency, µM (top dose mostly 28.9 µM), for inactives: at the top dose activity, negative = inhibition, hits mostly inhibitors; 120,000 tested, 4.3% active; AID 1347417; active means well fitted inhibition curve with a large enough effect;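 further: plate controls were DMSO vehicle for no effect and reference drug for full effect; nearly all actives have a fitted effect of over 65% in size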
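Readout: SYBR Green fluorescence, 485 nm excitation, 535 nm emission, after ~16 h lysis at 37C. Before that, Dd2-infected red cells (2.5% hematocrit) grew 72 h with compound, 29 uM top final concentration.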
* marks the source's active call; other numbers are inactive results; i = inactive; [ ] = dose if it differs, or a comment. Potency means the concentration at half of the fitted maximal effect.

SMILES	Pf Dd2 growth
COc1ccc(OC)c(NC(=O)CSc2ccc(-c3sc(C)nc3C)nn2)c1	i
Cc1oc(-c2ccccc2Cl)nc1CSc1nncn2c1cc1occc12	-23.3%
O=S(=O)(c1cccs1)N1CCc2nc(C3CC3)nc(-c3ccc(Cl)cc3)c2C1	-10.8%
CCN1CCN(Cc2c(O)ccc3c(=O)c(Oc4ccccc4C(C)C)c(C(F)(F)F)oc23)CC1	0.0631µM*
CCOC(=O)C1CCN(C(=O)c2cc3c(n2C)CCN(Cc2ccccc2)C3)CC1	1.58µM*
Cc1cccc(OC[C@H]2C[C@@H](NC(=O)c3c(-c4ccccc4)noc3C)[C@H](O)[C@@H]2O)n1	3.3%
CC1CCC2(CC1)NC(=O)N(CC(=O)Nc1ccc(Br)cc1F)C2=O (stereo not given)	49.5%
COc1cccc(-n2c(=O)c3c4c(sc3n(Cc3ccc(F)cc3Cl)c2=O)CCCC4)c1	12.7%
Cc1ccccc1NC(=O)c1ccc(F)c(S(=O)(=O)N2CCN(c3ccccc3F)CC2)c1	22.2%
CNC(=O)c1cccc(-c2cnc(Nc3ccccc3)c3c2CCO3)c1	-22.7%[44.1 µM]
CCc1ccc(-n2c(-c3ccccc3)c(C)n3c4c(=O)n(C)c(=O)n(C)c4nc23)cc1	8.9%
CN1CCCCCC(O)c2cc(C(=O)N3CCCCCC3)ccc21 (stereo not given)	i
CCN(C(=O)C1CCN(S(=O)(=O)c2ccc3c(c2)CCCN3C(C)=O)CC1)c1cccc(C)c1	12.6µM*
Cc1ccc(-c2nnc([C@H]3CCN(Cc4ccc(CO)o4)C3)o2)cc1	i
CCOc1ccc(CCNC(=O)Cn2cccc2-c2nc(-c3ccccc3)no2)cc1OCC	3.1%
O[C@H]1CC[C@@H](Cc2cc(-c3ccc(F)cc3)on2)O[C@@H]1CNCc1ccncc1	10µM*
CC(C)c1ccc(CN2CC[C@@H]3OCC(=O)N(Cc4ccccc4)[C@H]3CC2)cc1	10µM*
Cc1nn(-c2ccc(C(F)(F)F)cc2)c(C)c1[C@@H]1C=C[C@@H](NC(=O)Nc2ccccc2)C1	11.2µM*
CCOC(=O)C1=C(C)N=C2SC=C(CC(=O)N3CCCC3)N2C1c1ccc(Cl)cc1 (stereo not given)	-1.1%
COCC(=O)NC[C@H]1O[C@@H](CO)[C@@H](O)[C@H]1N1CCC(C)CC1	-6.1%[44.1 µM]
CCc1ccc(-n2nc(C)c3c(C(=O)N4CCN(c5ccccc5)CC4)cc(C)nc32)cc1	-11.9%
CC1CCC2(CC1)OCC(C(=O)NCc1ccccc1)N2C(=O)c1ccc(Cl)c(Cl)c1 (stereo not given)	8.91µM*
C=CCNc1nc(C)nc2c1CCN(C(=O)CNS(C)(=O)=O)CC2	-10.5%
O=C(CN1CCCc2nc(C3CC3)ncc2C1=O)NCCCN1CCCC1=O	38.8%
COc1cccc(C(=O)N2CCC(N3C[C@H](O)C[C@H]3C(=O)N3CCN(C(C)C)CC3)CC2)c1	4.9%
SMILES	Pf Dd2 growth
O=C(c1ccccc1F)N1CCC2(CC1)CC(OCC1CC1)CCO2 (stereo not given)	-7.9%
O=C(Nc1ccccc1)C1=NO[C@@H]2CN(Cc3cc(F)ccc3F)C[C@H]12	-24.9%[44.1 µM]
COc1ccc(/C=C/c2nc(C#N)c(N3CCCCCC3)o2)cc1OC	-15.0%
COc1ccc(-c2cc(OC(=O)c3ccc(F)cc3)c3c(C)oc(C)c3c(=O)c2)cc1OC	10µM*
COc1ccc(-n2c3c(cc(-c4nc(-c5ccc(Cl)cc5)cs4)c2=O)C(=O)CC(C)(C)C3)cc1Cl	7.9%
CC(=O)Nc1ccc(C(=O)N[C@@H]2CCOC[C@H]2OCc2ccccn2)cc1	-8.1%
O=C1Nc2ccccc2CC12CCCN(CC1CCCCC1)C2 (stereo not given)	-20.6%
Cc1ccc(CN2CC[C@H](c3nnc(-c4ccccc4)o3)C2)cc1	10µM*
Cc1nn(-c2ccc(F)cc2)c(C)c1[C@@H]1C=C[C@@H](NC(=O)c2ccco2)C1	6.31µM*
Cn1nccc1CN1CCC2(CC(c3cccc(C(F)(F)F)c3)=NO2)C1 (stereo not given)	-9.4%
Cc1ccsc1C(=O)N1CC2CC(C1)[C@H]1CCCC(=O)N1C2 (stereo not given in full)	-6.5%
CNC(=O)C1CN(c2ccc(F)cc2)C(=O)N1 (stereo not given)	5.1%[44.1 µM]
CC(C)OCCCNc1ncnc2c1CN(C1CCC1)C(=O)CN2C	-6.5%[44.1 µM]
COC1CCCN(c2ccc(C(=O)N3CCC(N4CCOCC4)CC3)cn2)C1 (stereo not given)	2.0%
CCCN(CC1CCOC1)S(=O)(=O)Cc1ccccc1Cl (stereo not given)	21.5%[5.79 µM]
Cc1ccc(Nc2ncncc2-c2nc(-c3ccccc3)no2)cc1F	i
COc1ccccc1N1CCN(C(=O)Cn2ccn3nc(-c4ccc(F)cc4)c(CO)c3c2=O)CC1	8.91µM*
Cc1ccc(CNC(=O)c2ccc3c(c2)N(Cc2cccc(Cl)c2)C(=O)CS3)cc1	i
CC(=O)Nc1ccc(CN2CCC3(CC2)CC(=O)c2ccccc2O3)cc1	i
Cc1ccc(-n2ncc(C(=O)N3CCN(c4ccccn4)CC3)c2C2CCN(C(=O)OC(C)(C)C)CC2)cc1	18.1%
CCCN(CCC)CCCNC(=O)c1cc2c(=O)[nH]c3ccccc3c2n1C	i
COc1ccc(C(=O)Nc2ccc(-c3nnc4n3CCCC4)cc2)cn1	7.08µM*
Cc1ccc(CC(=O)NC(C)C(=O)N2CCN(c3ccccn3)CC2)cc1 (stereo not given)	i
Cc1ccc(-n2nc3c(N4CCC(C(=O)NCCc5ccccc5)CC4)nnc(C)c3c2C)cc1	6.31µM*
Cc1cc(-c2ccnc(-c3nnc(C)n3CCc3ccccc3)c2)ccn1	i
SMILES	Pf Dd2 growth
O=C1CC(c2noc(-c3ccccc3)n2)CN1c1ccc(F)c(Cl)c1 (stereo not given)	23.5%
Cc1ccccc1NC(=O)Cn1c(-c2cccc(Cl)c2)nc(C)c(CCO)c1=O	i
CSc1ncccc1C(=O)N1C[C@@H](CN2CCCCC2)[C@@H](CO)C1	2.8%
CN1CCN(c2nc3c(c(=O)[nH]2)CCN(Cc2cn[nH]c2-c2ccccc2)CC3)CC1	97.4%[5.79 µM]
c1cncc(-c2nc3c(c(NCc4ccccc4-n4ccnc4)n2)CNC3)c1	i
O=C1NCCCCCCN[C@H]2C[C@H](C(=O)N3CCc4ccccc4C3)C[C@@H]12	6.31µM*
COc1ccc(C(=O)N2CC3(C2)NC(=O)c2ccccc2O3)cc1	i
CCC(Cn1cnc(-c2ccccc2)c1-c1ccc(C#N)cc1)N1CCN(C)CC1 (stereo not given)	8.91µM*
CN(C)c1ccc(-c2nnc([C@H]3CCN(C(=O)CCC(=O)O)C3)o2)cc1	-28.8%[44.1 µM]
NC(=O)c1cccc(CN2CCCC23Cc2ccccc2NC3=O)c1 (stereo not given)	-5.6%
COc1ccc(N2CCN(CC(O)COc3ccc(C)c(C)c3)CC2)cc1 (stereo not given)	22.8%
